The results in this text go back to PubChem BioAssay (NCI).

Compounds without any hit were thinned out: in the full panel of roughly 79,000, 15% have a hit. Values without a mark were called inactive. Activity calls are given as the source filed them. Rule as the data show it: active = growth inhibition above about 70%; inactive = the rest.

Assay [1] is described as follows: NCI Yeast Anticancer Drug Screen. Data for the rad50 strain (AID 155).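 Also: 0% = growth of vehicle-only cultures of the same strain.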 As to conditions: S. cerevisiae rad50 strain growth inhibition, active compounds read high. Summed up: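 Growth of the mutant yeast was measured after compound exposure and referenced to vehicle-treated cultures.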
The nature of assay [2]: NCI Yeast Anticancer Drug Screen. Data for the mec2-1 strain (AID 157). The settings on record: S. cerevisiae mec2-1 strain, active compounds read high. The method in brief: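 mec2-1 yeast strain, carrying an alteration in DNA damage repair or cell cycle control, was exposed to compounds; growth inhibition was measured relative to vehicle-treated controls.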
Assay [3] in a line: NCI Yeast Anticancer Drug Screen. Data for the sgs1 mgt1 strain (AID 161).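 Also: 0% = growth of cultures given vehicle only.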 As to conditions: S. cerevisiae sgs1 mgt1 strain, active compounds read high. Summed up: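 Percent growth inhibition was derived by comparing compound-exposed mutant yeast with vehicle-exposed cultures. The strain carries alterations in DNA damage repair.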
Assay [4] in a line: NCI Yeast Anticancer Drug Screen. Data for the cln2 rad14 strain (AID 165).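 Also: 0% = growth equal to vehicle treated cultures.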 As to conditions: S. cerevisiae cln2 rad14 strain, active compounds read high. The method in brief:
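Yeast carrying cln2 and rad14 alterations (cell cycle control and DNA damage repair) were exposed to compounds. Growth inhibition was measured against vehicle-treated controls.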

Assay [5] in a line: NCI Yeast Anticancer Drug Screen. Data for the bub3 strain (AID 167). The settings on record: S. cerevisiae bub3 mutant strain, active compounds read high. Summed up:
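Whole-cell yeast assay. The mutant strain was incubated with compounds, and growth inhibition was determined by comparison with vehicle-treated cells.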

Assay [6] in a line: NCI Yeast Anticancer Drug Screen. Data for the mlh1 rad18 strain (AID 175). As to conditions: S. cerevisiae mlh1 rad18 strain growth inhibition, active compounds read high. Summed up:
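Growth inhibition of the yeast strain was measured after compound exposure and expressed relative to vehicle-treated controls. The strain carries defined defects in DNA damage repair.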

[7] abbreviates: at 5.0 µM (retest, dose inferred, filed as 0.5).
The mark [8] stands for this setting: at 50.0 µM (retest, dose inferred, filed as 5.0).

Take `CCOC(=O)c1ccc(NP(=O)(Oc2ccccc2)Oc2ccccc2)cc1`: the growth inhibition is -4% in assay [1] (setting [7]); 49% in assay [1] (setting [8]); 64.8% in assay [1] (at 50.0 µM); 18% in assay [2] (setting [7]); 75% (active) in assay [2] (setting [8]); 52.9% in assay [2] (at 50.0 µM). The growth inhibition in assay [3] (setting [7]) is -18%; in assay [3] (setting [8]) it was 66%; in assay [3] (at 50.0 µM), 64.7%; in assay [4] (setting [7]), -10%; in assay [4] (setting [8]), 56%; in assay [4] (at 50.0 µM), 69.2%. Moreover, the growth inhibition in assay [5] (setting [7]) is -6%; in assay [5] (setting [8]), 89% (active); in assay [5] (at 50.0 µM) it was 59.5%; in assay [6] (setting [7]), 24%; in assay [6] (setting [8]) it was 88% (active); in assay [6] (at 50.0 µM), 77.8% (active).

In the case of `CC[CH2][Pb]([CH2]CC)([CH2]CC)[NH]S(=O)(=O)c1ccc(C)cc1`, the growth inhibition in assay [1] (setting [7]) was 99% (active); in assay [1] (setting [8]), 99% (active); in assay [1] (at 50.0 µM), 99.5% (active); in assay [2] (setting [7]), 99% (active); in assay [2] (setting [8]) it was 100% (active); in assay [2] (at 50.0 µM) it was 99.7% (active). Further, the growth inhibition is 99% (active) in assay [3] (setting [7]); 99% (active) in assay [3] (setting [8]); 99.6% (active) in assay [3] (at 50.0 µM); 98% (active) in assay [4] (setting [7]); 99% (active) in assay [4] (setting [8]); 97.9% (active) in assay [4] (at 50.0 µM). The growth inhibition in assay [5] (setting [7]) is 100% (active); in assay [5] (setting [8]), 100% (active); in assay [5] (at 50.0 µM), 99.5% (active); in assay [6] (setting [7]) it was 99% (active); in assay [6] (setting [8]), 100% (active); in assay [6] (at 50.0 µM), 99.5% (active).

As to `CCC(C)c1cnc(CC(C)C)c(=O)n1O` (stereo unspecified), the growth inhibition is 87% (active) in assay [1] (setting [7]); 99% (active) in assay [1] (setting [8]); 91% (active) in assay [1] (at 50.0 µM); 26% in assay [2] (setting [7]); 99% (active) in assay [2] (setting [8]); 88.8% (active) in assay [2] (at 50.0 µM). For the same compound, the growth inhibition in assay [3] (setting [7]) was 75% (active); in assay [3] (setting [8]), 98% (active); in assay [3] (at 50.0 µM), 90% (active); in assay [4] (setting [7]), 68%; in assay [4] (setting [8]), 98% (active); in assay [4] (at 50.0 µM), 86.3% (active). For the same compound, the growth inhibition is 59% in assay [5] (setting [7]); 98% (active) in assay [5] (setting [8]); 90.7% (active) in assay [5] (at 50.0 µM); 73% (active) in assay [6] (setting [7]); 99% (active) in assay [6] (setting [8]); 89.6% (active) in assay [6] (at 50.0 µM).

For the compound `Oc1c(Cl)c(Cl)c(O)c(Cl)c1Cl`, the growth inhibition is 65% in assay [1] (setting [7]); 97% (active) in assay [1] (setting [8]); 99.2% (active) in assay [1] (at 50.0 µM); 35% in assay [2] (setting [7]); 99% (active) in assay [2] (setting [8]); 99.3% (active) in assay [2] (at 50.0 µM). Further, the growth inhibition in assay [3] (setting [7]) is 37%; in assay [3] (setting [8]), 99% (active); in assay [3] (at 50.0 µM), 99.1% (active); in assay [4] (setting [7]) it was -2%; in assay [4] (setting [8]), 80% (active); in assay [4] (at 50.0 µM), 95.7% (active). The growth inhibition was 64% in assay [5] (setting [7]), 97% (active) in assay [5] (setting [8]) and 99.1% (active) in assay [5] (at 50.0 µM).

For `CC(C)=N.[C-]#[O+].[C-]#[O+].[C-]#[O+].[C-]#[O+].[C-]#[O+].[W]`, the growth inhibition was 30% in assay [1] (setting [7]); 34% in assay [1] (setting [8]); -7.35% in assay [1] (at 50.0 µM); 15% in assay [2] (setting [7]); 35% in assay [2] (setting [8]); -2.45% in assay [2] (at 50.0 µM). Further, the growth inhibition in assay [3] (setting [7]) was 26%; in assay [3] (setting [8]), 34%; in assay [3] (at 50.0 µM), -11.8%; in assay [4] (setting [7]), 36%; in assay [4] (setting [8]), 31%; in assay [4] (at 50.0 µM), 0.7%. In addition, the growth inhibition is 36% in assay [5] (setting [7]); 47% in assay [5] (setting [8]); 64.5% in assay [5] (at 50.0 µM); 45% in assay [6] (setting [7]); 43% in assay [6] (setting [8]); -13.1% in assay [6] (at 50.0 µM).

On to `C[Se]C([Se]C)=C([Se]C)[Se]C`, for which the growth inhibition in assay [1] (setting [7]) was 9%; in assay [1] (setting [8]), 95% (active); in assay [1] (at 50.0 µM), 29.5%; in assay [2] (setting [7]) it was 3%; in assay [2] (setting [8]) it was 91% (active); in assay [2] (at 50.0 µM) it was 99% (active). Moreover, the growth inhibition was -1% in assay [3] (setting [7]); 99% (active) in assay [3] (setting [8]); 52% in assay [3] (at 50.0 µM); 2% in assay [4] (setting [7]); 59% in assay [4] (setting [8]); 45.2% in assay [4] (at 50.0 µM). For the same compound, the growth inhibition is 5% in assay [5] (setting [7]); 92% (active) in assay [5] (setting [8]); -0.4% in assay [5] (at 50.0 µM); 1% in assay [6] (setting [7]); 94% (active) in assay [6] (setting [8]); 85.3% (active) in assay [6] (at 50.0 µM).

`COC1CCC(OC2CC(C3(C)CCC4(CC(O)C(C)C(C(C)/C=C(\C)C(=O)C(C)CC(C)C(=O)O)O4)O3)OC3(OC(C4OC(O)(CO)C(C)CC4C)CC3C)C2C)OC1C` (stereo unspecified): the growth inhibition in assay [1] (setting [7]) is 7%; in assay [1] (setting [8]), 85% (active); in assay [1] (at 50.0 µM) it was 61.1%; in assay [2] (setting [7]), 19%; in assay [2] (setting [8]), 83% (active); in assay [2] (at 50.0 µM), 71.8% (active). For the same compound, the growth inhibition was 23% in assay [3] (setting [7]); 83% (active) in assay [3] (setting [8]); 63.1% in assay [3] (at 50.0 µM); 65% in assay [4] (setting [7]); 92% (active) in assay [4] (setting [8]); 68.6% in assay [4] (at 50.0 µM). The growth inhibition in assay [5] (setting [7]) was -5%; in assay [5] (setting [8]), 59%; in assay [5] (at 50.0 µM), 58.1%; in assay [6] (setting [7]), 22%; in assay [6] (setting [8]), 73% (active); in assay [6] (at 50.0 µM), 69.4%.

Consider `O=P1(N2CCOCC2)OC(c2ccccc2)=CCN1c1ccccc1` (stereo unspecified), for which the growth inhibition in assay [1] (setting [7]) was 3%; in assay [1] (setting [8]) it was 4%; in assay [1] (at 50.0 µM), -0.15%; in assay [2] (setting [7]), -1%; in assay [2] (setting [8]), -1%; in assay [2] (at 50.0 µM) it was 47.1%. Also, the growth inhibition was 5% in assay [3] (setting [7]); 81% (active) in assay [3] (setting [8]); 24.6% in assay [3] (at 50.0 µM); -1% in assay [4] (setting [7]); -2% in assay [4] (setting [8]); 39% in assay [4] (at 50.0 µM). Also, the results for the growth inhibition in assay [5] (setting [7]), in assay [5] (setting [8]) and in assay [5] (at 50.0 µM) were 3%, 25% and 10.3%, respectively.

For `CCC[CH2][Sn]1([CH2]CCC)[O]CCN2CCN(CC[O]1)CC2`, the growth inhibition was -4% in assay [1] (setting [7]); 12% in assay [1] (setting [8]); 74.1% (active) in assay [1] (at 50.0 µM); -4% in assay [2] (setting [7]); 13% in assay [2] (setting [8]); 94% (active) in assay [2] (at 50.0 µM). Moreover, the growth inhibition in assay [3] (setting [7]) was -3%; in assay [3] (setting [8]), 9%; in assay [3] (at 50.0 µM), 83.2% (active); in assay [4] (setting [7]), -5%; in assay [4] (setting [8]), 5%; in assay [4] (at 50.0 µM), 41.6%. For the same compound, the growth inhibition was -2% in assay [5] (setting [7]); 10% in assay [5] (setting [8]); 53.1% in assay [5] (at 50.0 µM); -6% in assay [6] (setting [7]); 15% in assay [6] (setting [8]); 85.7% (active) in assay [6] (at 50.0 µM).
